Screening results deposited in PubChem BioAssay by National Center for Advancing Translational Sciences (NCATS).
SMN2 splice enh – SMN2 splice variant enhancement; HEK293 SMN2-luciferase splicing reporter, luminescence, 30-36 h; Potency, µM (doses to about 46.1 µM), for inactives: top-dose activity change, positive = activation, most hits filed as activators; 210,000 tested, 2.8% active; also: % of control where 0% means no effect; nearly all actives have a fitted effect of over 55% in size
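HEK293 cells carry an SMN2 […]–luciferase reporter in which exon 7 inclusion puts luciferase in frame. Cells were plated 10-12 h before compound addition, then incubated 30-36 h at 37C. ONE-Glo luminescence was read; sodium butyrate at 4.5 mM final served as control.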
ELG1 genotoxic – inducers of genotoxicity in HEK293T ELG1-luciferase cells. HEK293T ELG1-luciferase reporter, luminescence, 16 h. Potency, µM (top dose mostly 46 µM), for inactives: top-dose activity change, positive = activation, usual class: activators. 330,000 tested, 1.3% active; also: % of control where 0% means no effect; nearly all actives have a fitted effect of over 60% in size
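HEK293T cells expressing luciferase-tagged ELG1 were treated with compound or DMSO for 16 hr at 37°C. Luciferase activity was then read after 30 min with ONE-Glo at room temperature; rising signal flags genetic stress.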
Rab9 promoter act – Rab9 promoter activation; 320,000 tested, 2.8% active; Huh7 Rab9 promoter-luciferase reporter, luminescence, 24 h; Potency, µM (highest dose often 9.22 µM), for the others: at the top dose activation, negative = inhibition, usual class: activators; also: % of control where 0% means no effect; nearly all actives have a fitted effect of over 60% in size
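Stable Rab9-luc Huh7, 1500 cells/well, 2 h settle; cmpd in DMSO, 24 h, 37 °C/5% CO2; luciferase reagent 10 min RT; luminescence.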
NPC1 prom act – activators of NPC1 promoter; 320,000 tested, 2.4% active; Huh7 NPC1 promoter luciferase reporter, 24 h; Potency, µM (series often up to 9.22 µM), without a hit: top-dose activation, hits mostly activators; also: % of control where 0% means no effect; nearly all actives have a fitted effect of over 60% in size
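Luminescence read-out of NPC1 promoter-driven luciferase in stably transfected Huh7 cells; compounds delivered in DMSO and left 24 h at 37C, 5% CO2, qHTS titration format.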
FLuc modulator – counter-screen for miR-21 project: firefly luciferase inhibitors or activators. Potency, µM (doses to about 57.5 µM), without a hit: at the highest dose activity change, negative = inhibition, usual class: inhibitors. 360,000 tested, 6.9% active. AID 588342. purified FLuc, Km substrates, luminescence inhibition. P08659;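 also: plate controls were vehicle for no effect and reference inhibitor for full effect; nearly all actives have a fitted effect of over 55% in size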
Target sequence (P08659 whole entry, looked up): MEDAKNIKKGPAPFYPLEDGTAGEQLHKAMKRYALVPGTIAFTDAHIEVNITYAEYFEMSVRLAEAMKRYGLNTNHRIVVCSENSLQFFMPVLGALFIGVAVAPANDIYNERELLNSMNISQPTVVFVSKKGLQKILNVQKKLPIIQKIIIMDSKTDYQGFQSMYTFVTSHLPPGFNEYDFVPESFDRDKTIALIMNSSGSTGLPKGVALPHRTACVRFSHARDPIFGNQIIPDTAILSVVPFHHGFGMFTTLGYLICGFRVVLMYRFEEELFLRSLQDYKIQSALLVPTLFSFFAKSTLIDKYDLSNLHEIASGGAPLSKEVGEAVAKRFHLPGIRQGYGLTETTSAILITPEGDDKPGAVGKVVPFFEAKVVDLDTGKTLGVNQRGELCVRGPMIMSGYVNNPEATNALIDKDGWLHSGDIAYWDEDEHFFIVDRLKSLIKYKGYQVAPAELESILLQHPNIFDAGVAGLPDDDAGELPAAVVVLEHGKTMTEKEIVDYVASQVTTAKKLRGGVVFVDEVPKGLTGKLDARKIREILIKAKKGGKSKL
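Purified P. pyralis luciferase (10nM final) with 10uM D-luciferin and 10uM ATP (Km levels) in 50mM Tris acetate pH 7.5, 10mM Mg acetate, 0.01% Tween-20, 0.05% BSA; qHTS 6-point titration, ~60 µM downward; luminescence read.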
An asterisk follows results filed as active; ? = inconclusive; · = no result given; [ ] = dose if it differs, or a comment. A selection: hits, their analogues and other compounds. The true share with any hit is near 7.5%. Calls follow the shape of the dose curve; as a rule, active = well fitted curve in the direction sought with a large enough effect; inconclusive = small, poorly fitted or top-dose-only effect, or another doubt; inactive = no such curve, though single readings can be large; an effect the other way counts as inactive or inconclusive. Potency is read from the fitted curve at half-maximal effect.

SMILES	SMN2 splice enh	ELG1 genotoxic	Rab9 promoter act	NPC1 prom act	FLuc modulator
O=C(NC1=NCCS1)c1cccc(NC(=O)c2ccco2)c1	3%	0%	2%	11%	?
CCc1nc(SCC(=O)O)c2c3c(sc2n1)COC(C)(C)C3	·	1%	-6%	10%	-10%
COc1ccc(-c2nn(-c3ccccc3)cc2/C=C/C(=O)N2CCOCC2)cc1OC	11%	-1%	-2%	0%	24µM*
CCNC(=O)c1ccc(-n2nc(C)cc2-c2ccccc2)cc1	-16%	3%	5%	0%	1%
C=CCn1c(SCC(=O)c2ccc(O)c(O)c2)nnc1-c1ccc(C)cc1	·	-1%	-6%	-12%	4%
COc1ccc(CC(=O)Nc2cccc(-c3cn4ccccc4n3)c2)cc1	25%	-3%	23%	2%	8.5µM*
CCCC1CC(C)(c2csc(Nc3ccc(OCC)cc3)n2)OC1=O (configuration not stated)	-92%	8%	-2%	0%	19µM*
Cc1ccc(NC(=O)c2cccc3cccnc23)cc1	·	?	1.6µM*	2.5µM*	5.4µM*
O=C(NCc1ccc(F)cc1)C(=O)NCC(c1ccco1)S(=O)(=O)c1cccs1 (configuration not stated)	·	·	·	·	5%
COc1ccc(C(=O)Nc2nc3c(s2)CCc2cc(OC)ccc2-3)cc1	-38%	·	·	·	7.6µM*
Cn1nc(-c2ccc(N3CCCCC3)c(NC(=O)c3ccc(Cl)cc3)c2)c2ccccc2c1=O	6%	·	·	·	4%
C/C(=N\NC(=O)c1cc(O)ccc1O)c1cccc(NC(=O)c2cccc(Cl)c2)c1	·	7%	4%	1%	8.5µM*
CC(C)(C)c1ccc(-c2nc(C#N)c(NCCCn3ccnc3)o2)cc1	·	-2%	-1%	-4%	21µM*
O=c1cc(-c2ccccc2F)oc2ccccc12	13µM*	?	2.2µM*	?	11µM*
CSc1ccccc1NC(=S)NC1CCCC1	·	0%	0%	-1%	-2%
O=C(NCc1ccco1)c1ccc(Oc2ccccc2)cc1	0%	?	16%	14%	24µM*
O=C(c1cc(-c2cccc(Br)c2)nc2ccccc12)N1CCCC1	·	-12%	1%	2%	15µM*
COc1cccc(/C=C2\Oc3cc(OCC(=O)N4Cc5ccccc5C[C@H]4C(=O)O)ccc3C2=O)c1	·	0%	-1%	0%	3µM*
COc1ccc2nc(SCC(C)=O)c(C#N)cc2c1	2µM*	2.1µM*	1µM*	?	1.1µM*
COc1cc(/C=C2\SC(=S)N(N3CCOCC3)C2=O)cc(OC)c1OC	-19%	5%	-10%	-1%	-1%
CC(C)c1ccc(OC(=O)c2cc(-c3ccc(Cl)cc3)on2)cc1	·	·	·	·	-5%
COc1cccc(NC(=O)Nc2ccc3c(c2)nc(C)n3C)c1	·	?	0.71µM*	0.71µM*	0.95µM*
Nc1nnc(SCC(=O)NC2CCCC2)s1	·	-1%	0%	-5%	0%
COc1ccccc1/C=C1\SC(=S)N(CC(=O)NC2CCS(=O)(=O)C2)C1=O (configuration not stated)	·	0%	3%	-3%	13µM*
CCn1cc(C(=O)N2CCN(Cc3ccc4c(c3)OCO4)CC2)c(=O)c2ccc(C)nc21	-3%	-3%	0%	0%	2%
SMILES	SMN2 splice enh	ELG1 genotoxic	Rab9 promoter act	NPC1 prom act	FLuc modulator
CCS(=O)(=O)N1Cc2ccccc2CC1C(=O)Nc1nc2c(C)cccc2s1 (configuration not stated)	?	-3%	0%	2%	-17%
O=C(COC(=O)c1ccccc1-n1cnnn1)c1ccc(Br)cc1	·	18µM*	-1%	-3%	5.4µM*
COc1ccc(-c2cc(C(=O)N3CCCc4ccccc43)no2)cc1	-3%	0%	?	?	6µM*
O=C(Nc1ccc(Br)cn1)c1ccc(Cl)s1	·	3.3µM*	1µM*	0.89µM*	4.3µM*
Cc1cc(C)cc(OCC(=O)Nc2nc(-c3ccccn3)cs2)c1	·	0%	-1%	0%	4%
Cc1ccc(NC(=O)CN2C(=O)S/C(=C/c3ccc(-c4cccc(C(=O)O)c4)o3)C2=O)cc1	?	-10%	13%	13%	21µM*
COc1cccc2sc(NN)nc12	5%	0%	2%	16%	?
NC(=O)c1c(NC(=O)c2cc3ccccc3o2)sc2c1CCC2	2.2µM*	0.92µM*	0.22µM*	0.32µM*	0.43µM*
O=C(O)/C=C\C=C/c1ccc2c(c1)OCO2	-7%[9.22 µM]	·	·	·	·
CCSc1nc2ccccc2[nH]1	15%	-7%	-9%	6%	-8%
COC(=O)N/N=C\c1ccc(OC/C=C/c2ccccc2)cc1	·	8%	0%	7%	?
COc1ccccc1NC(=O)CN(c1ccccc1)S(=O)(=O)c1ccccc1	·	-8%	0%	0%	0%
COc1cccc(C(=O)NC2CCCC2)c1	0%	5%	21%	2%	-9%
O=C(NCCc1ccccn1)c1c(-c2ccsc2)sc2ccccc12	·	-4%	·	·	·
O=C(CSc1nnc(Nc2ccccc2)s1)Nc1ccc(S(=O)(=O)N2CCOCC2)cc1	-23%	-4%	2%	0%	11µM*
COc1ccc(-c2csc(NC(=O)CSc3nc(C)nc4sc(C(=O)O)c(C)c34)n2)cc1	·	1%	-3%	-2%	27µM*
O=S(=O)(Cc1noc(-c2ccccc2Cl)n1)c1ccccn1	·	?	1.4µM*	1.6µM*	11µM*
O=C(Cc1ccc(Cl)cc1)NC1CCCCCC1	·	13%	22%	19%	-17%
COc1ccc(C(=O)/C=C/c2cc(OC)c(O)c(OC)c2)c(F)c1	·	-2%	-17%	0%	19µM*
O=C(Nc1ccc(N2CCOCC2)c(Cl)c1)c1ccc(Br)o1	4.5µM*	?	3.2µM*	1.4µM*	8.5µM*
CCC(=O)Nc1ccccc1C(=O)OCC(=O)c1ccc2ccccc2c1	-11%	-5%	15%	10%	15µM*
O=C(Nc1cccc([N+](=O)[O-])c1)c1ccncc1	-10%	5%	-1%	-4%	1%
O=C(Nc1ccc(N=Nc2ccccc2)cc1)c1cccc(Cl)c1	17%	10%	0%	5%	-1%
CS(=O)(=O)N1N=C(c2cccs2)CC1c1ccccc1 (configuration not stated)	·	8%	-2%	1%	0%
COc1ccc(/C=N\NC(=O)/C(=C\Nc2nccc(C)n2)NC(=O)c2ccccc2)cc1	-7%	0%	0%	0%	15µM*
